Common to all, as to assay: NCI-60 one-dose screen, 48 h (100 = growth as untreated, 0 = no growth, -100 = all killed)
Common to all, as to settings: 10 µM unless noted

The subject of experiment [1] is SK-MEL-2 melanoma.
Experiment [2] deals with EKVX NSCLC.
Experiment [3] has as its system SN12C renal.
Experiment [4] concerns UO-31 renal.
The test system of experiment [5] is TK-10 renal.
In experiment [6] the test system is ACHN renal.
The subject of experiment [7] is CAKI-1 renal.
The test system of experiment [8] is A498 renal.
Experiment [9] deals with CCRF-CEM leukemia.
In experiment [10] the test system is SR leukemia.
The subject of experiment [11] is RPMI-8226 leukemia.
The subject of experiment [12] is OVCAR-8 ovarian.
For experiment [13], the system named is OVCAR-5 ovarian.
The test system of experiment [14] is OVCAR-4 ovarian.
Experiment [15] relates to SK-OV-3 ovarian.
Experiment [16] has as its system IGROV1 ovarian.
Experiment [17] concerns OVCAR-3 ovarian.
For experiment [18], the system named is HS 578T breast.
Experiment [19] relates to NCI/ADR-RES ovarian.

About 83,000 compounds went through this panel and 20% of them were active in at least one assay; those are over-represented in the sample as a whole.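 How to read the values: 0–100, growth inhibition (40 = 60% inhibited); 0, no net growth; -100 to 0, cell death (-40 = 40% of starting cells died; -100 = all dead).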 A number with no mark means an inactive call. Activity calls are given as the source filed them. The calls were made as follows: active = growth percent below 10; inactive = the rest.

Turning to `CCCCOc1nc2ccccc2cc1C1CNC(=O)c2ccccc2N1` (stereo not drawn), the growth in [1] was 15.7%; in experiment [2], 33%; in experiment [3], 44.1%; in [4], 41.3%; in experiment [5] it was 34.3%; in [6], 46.7%. The growth in experiment [7] is 42.6%; in experiment [8] it was -11.2% (active); in experiment [9] it was 12.6%; in experiment [10], 19.8%; in [11], 25.6%; in [12] it was 22.4%. Also, the growth in experiment [13] is 55.3%; in experiment [14] it was 47.7%; in [15], 14.8%; in [16] it was 38%; in [17] it was -9.73% (active); in [18] it was 34.1%. Moreover, the growth in experiment [19] was 3.84% (active).
As to `Oc1ccc(CN2CCC(N3CCOCC3)CC2)c2cccnc12`, the growth in [1] was -6.57% (active); in [2], 59.4%; in [3], 11.8%; in experiment [4], 14.5%; in [5], 30.6%; in experiment [6] it was 12.8%. Further, the growth in [7] was 43.2%; in [8], 71.1%; in experiment [9], 22.4%; in [11], 7.8% (active); in experiment [12], 19%; in [13] it was 48.8%. The growth in experiment [14] is 30.9%; in experiment [15], 36.1%; in [16], 34.9%; in experiment [17], 29.9%; in experiment [18], 24.4%; in experiment [19], 48.3%.
Regarding `CNC(=O)c1cc(Oc2cccc3nc(Nc4ccc(F)c(Cl)c4)ccc23)ccn1`, the growth in experiment [1] was 90.8%; in experiment [2] it was 69.5%; in experiment [3], 60.4%; in experiment [4], 68.7%; in experiment [5] it was 52.9%; in experiment [6] it was 75.3%. The growth is 97% in experiment [7]; 60.4% in experiment [8]; 60.3% in [9]; 54.1% in experiment [11]; 44.8% in [12]; 91.9% in experiment [13]. Moreover, the growth was 40.1% in [14]; 70.1% in experiment [15]; 44.5% in experiment [16]; 64.6% in [17]; 70% in experiment [18]; 57.4% in experiment [19].
Take `CCN1C(=O)N(CC)C2Nn3c(s/c(=C\c4ccc(Cl)cc4Cl)c3=O)=NC21` (stereo not drawn): the growth was 71.2% in experiment [1]; 68.8% in experiment [2]; 43.3% in [3]; 53.5% in [4]; 15.8% in experiment [5]; 37.6% in experiment [6]. Also, the growth in experiment [7] is 36.9%; in [8], 21.4%; in experiment [9] it was 41.7%; in experiment [11] it was 47.2%; in experiment [13], 54.5%; in experiment [14], 56.7%. The growth in experiment [15] was 70.2%; in experiment [16] it was 40.6%; in experiment [17], 17.4%; in experiment [18] it was 55.4%.
Take `CS(=O)c1cccc(-c2ccc3nc(N)n(-c4ccc(C(F)(F)F)cc4)c(=O)c3c2)c1` (stereo not drawn): the growth was 98.2% in [1]; 108% in experiment [2]; 96.3% in experiment [3]; 75.8% in experiment [4]; 94.7% in experiment [5]; 105% in experiment [6]. The growth is 96.3% in experiment [7]; 107% in [8]; 99.7% in [9]; 97.4% in [11]; 96.3% in [12]; 100% in experiment [13]. The growth was 100% in experiment [14]; 102% in [15]; 102% in experiment [16]; 101% in [17]; 88.4% in experiment [18]; 103% in [19].
With `Cc1cc(C)c(-c2c(C)cc(C)cc2CBr)c(CBr)c1`, the growth in experiment [1] was 94.5%; in experiment [2], 102%; in experiment [3], 80.3%; in experiment [4], 75.9%; in experiment [5], 103%; in experiment [6], 75%. For the same compound, the growth is 87.6% in [7]; 73.1% in experiment [8]; 42% in experiment [9]; 50.2% in experiment [11]; 68.3% in experiment [12]; 97.1% in experiment [13]. The growth in experiment [14] was 74.1%; in [15], 101%; in experiment [16], 90.3%; in [17], 90.9%; in experiment [18] it was 86.6%; in experiment [19], 72.2%.
Consider `CCN1C(=O)N(CC)C2Nn3c(s/c(=C\c4cccc([N+](=O)[O-])c4)c3=O)=NC21` (stereo not drawn), for which the growth in [1] was 73.3%; in experiment [2] it was 72.7%; in experiment [3], 48.6%; in experiment [4], 56.8%; in experiment [5], 17.9%; in experiment [6], 50.5%. Also, the growth in experiment [7] is 35.3%; in [8] it was 5.28% (active); in [9] it was 46%; in experiment [11] it was 64.8%; in experiment [12] it was 44.7%; in experiment [13], 45.4%. In addition, the growth in [14] is 59.6%; in [15] it was 51.7%; in experiment [16], 53.1%; in experiment [17], 9.24% (active); in experiment [18], 41.3%; in [19], 16.1%.
Consider `COc1ccc2nc(NNC(=O)c3cnccn3)c3cccn3c2c1`, for which the growth in [1] was 46.1%; in experiment [2], 2.79% (active); in [3], 8.52% (active); in [4], -17% (active); in [5], 30.7%; in experiment [6] it was -22.8% (active). The growth in experiment [7] was 4.46% (active); in [8], -11.5% (active); in experiment [9], 1.48% (active); in experiment [11] it was 0.953% (active); in experiment [12] it was 5.98% (active); in [13], 4.68% (active). Also, the growth was -7.44% (active) in [14]; -1.5% (active) in experiment [15]; -35% (active) in experiment [16]; 1.47% (active) in experiment [17]; 43.8% in experiment [18]; -13.4% (active) in experiment [19].

Source of the values: PubChem BioAssay (NCI).
